Bioassay records from PubChem BioAssay.
CCHF vOTU inh: blocks the CCHF virus ovarian tumor domain protease; inhibition, % at 11.5 µM; 0.55% of 370,000 active; CCHFV vOTU protease, Pep-AMC fluorescence; in the data active = inhibition above about 30%
3CLpro inhibitor: SARS-CoV 3CLpro protease inhibition; recombinant SARS-CoV 3CLpro, quenched FRET peptide cleavage; inhibition, % at 6 µM; 0.14% of 290,000 active; in the data active = inhibition above about 12%
Anthrax LF prot: anthrax lethal factor protease inhibition. multiplex microsphere protease cleavage assay, LF. inhibition, % at 10 µM. 0.12% of 360,000 active; in the data active = inhibition above about 30%; inconclusive = no clear call, values can overlap the other calls
BoNT-F LC inh: blocks Botulinum neurotoxin F light chain protease; Multiplex microsphere protease cleavage assay, flow cytometry; 0.22% of 360,000 active; inhibition, % at 10 µM; AID 588497; in the data active = inhibition above about 35%, passing the limit was not always enough; inconclusive = no clear call, values can overlap the other calls
Autofluor counter: counter-screen for toxin protease inhibitors: compound fluorescence | 3.1% of 360,000 active | compound autofluorescence counterscreen, microsphere flow cytometry; hits give high values | fluorescence intensity (test concentration not listed); in the data active = fluorescence intensity above about 16000; inconclusive = no clear call, values can overlap the other calls
BoNT A protease: inhibitors of Botulinum neurotoxin A light chain protease; multiplex microsphere protease substrate cleavage, flow cytometry; inhibition, % at 10 µM; 0.17% of 360,000 active; in the data active = inhibition above about 30%; inconclusive = no clear call, values can overlap the other calls
BoNT-A LC CP1: BoNT/A light chain protease inhibition; 3% of 720 active; inhibition, % at 10 µM; multiplex microsphere protease assay, flow cytometry; shares compounds with BoNT-F LC inh; in the data active = inhibition above about 32%
BoNTF LC inh 1: blocks botulinum neurotoxin F light chain protease. shares compounds with BoNT-F LC inh. multiplex microsphere protease cleavage assay, flow cytometry. inhibition, % at 10 µM. 720 tested, under 10 active. AID 602140
Anthrax LF CP1: inhibitors of Bacillus anthracis lethal factor protease; multiplex microsphere protease cleavage assay, LF; 720 tested, under 10 active; inhibition, % at 10 µM; shares compounds with BoNT-F LC inh; AID 602142
Hits are given with their value; n = inactive; u = inconclusive; x = no result shown. Most compounds without a hit are left out; they make up all but 3.9% or so of the library. Unless noted, no rule for the calls is given here.

SMILES	CCHF vOTU inh	3CLpro inhibitor	Anthrax LF prot	BoNT-F LC inh	Autofluor counter	BoNT A protease	BoNT-A LC CP1	BoNTF LC inh 1	Anthrax LF CP1
CCOC(=O)N1CCN(C(=O)CN(c2ccc(Oc3ccccc3)cc2)S(C)(=O)=O)CC1	n	n	n	n	n	n	x	x	x
CC1(C)CC(NC(=O)c2cccc([N+](=O)[O-])c2)CC(C)(C)N1	n	n	30	n	n	n	n	n	n
CC(=O)Nc1ccc(S(=O)(=O)N2CCN(CCCOc3ccccc3Cl)CC2)cc1	n	n	n	n	n	n	x	x	x
COc1ccc(CCNC(=O)CCSCc2ccccc2F)cc1OC	n	n	n	48	n	n	n	n	n
COCCCNC(=O)C[C@H]1C[C@@]2(C(=O)OC)C(=C[C@H](COCc3ccccc3)O[C@@H]2C)N(Cc2ccccc2)C1=O	n	x	x	x	x	x	x	x	x
S=C1NCN(Cc2ccccc2)CN1	n	n	n	n	n	n	x	x	x
CCS(=O)(=O)N1N=C(c2cccc(NS(C)(=O)=O)c2)CC1c1ccccc1 (centres undefined)	n	n	44	n	25649	94	n	x	n
CC(=O)c1cccc(NC(=O)c2onc(C)c2Cl)c1	n	n	n	n	n	n	x	x	x
O=c1c(Cl)c2oc3ccccc3nc-2c2ccccc12	x	n	n	n	n	47	32	n	n
COC(=O)[C@]12C[C@H](CC(=O)N3CCSCC3)C(=O)N(Cc3cccc4ccccc34)C1=C[C@H](COCc1ccccc1)O[C@@H]2C	n	x	x	x	x	x	x	x	x
COc1ccc(C(=O)Nn2c(SCC(=O)NCc3ccco3)nc3ccccc3c2=O)cc1	n	n	n	n	n	n	x	x	x
Cc1cc2cc(CNC(=O)Cc3ccc([N+](=O)[O-])cc3)ccc2n1C	n	n	n	n	n	77	n	n	n
COc1cc(/C=N/NC(=O)c2ccncc2)ccc1OC(C)=O	n	n	n	n	n	n	x	x	x
CC(C)c1ccc(S(=O)(=O)c2cnc(=S)[nH]c2N)cc1	n	n	n	37	n	n	n	n	n
COc1cc(C(=O)NCc2ccc3[nH]c(C)cc3c2)cc(OC)c1OC	n	n	n	n	n	53	n	n	n
Cc1nc(-c2ccccc2)sc1-c1n[nH]c(=S)n1C	n	n	n	54	u	30	n	n	n
O=C(Cc1ccc(-c2ccccc2)cc1)NCCN1CCOCC1	n	n	n	n	n	n	x	x	x
C=CCn1c(Cc2cccs2)nnc1SCC(=O)c1ccc(F)cc1	n	n	n	n	n	n	x	x	x
COc1ccc(/C=C/c2cc(C(F)(F)F)on2)cc1	n	n	n	40	n	n	n	n	n
Cc1ccc(-c2cnco2)cc1	n	n	30	u	n	u	n	n	n
Cc1cc2cc(CNC(=O)Cc3ccc([N+](=O)[O-])cc3)ccc2[nH]1	n	n	n	n	n	58	n	n	n
C=CCn1c(SCCOc2ccc(OC)cc2)nnc1C(C)NC(=O)c1ccc(OC)cc1 (centres undefined)	n	n	n	n	n	n	x	x	x
COC(=O)c1ccc(S(=O)(=O)N2CCC(NC(=O)COc3ccc(F)cc3)CC2)cc1	n	x	x	x	x	x	x	x	x
COc1ccc(-c2c(C)nn3c(N)c(-c4ccccc4)cnc23)cc1OC	n	n	n	40	n	n	n	n	n
COC(=O)c1ccc(C(=O)OC)c(NC(=O)CN(C)Cc2ccc(Cl)c(Cl)c2)c1	n	n	37	65	n	n	n	n	n
SMILES	CCHF vOTU inh	3CLpro inhibitor	Anthrax LF prot	BoNT-F LC inh	Autofluor counter	BoNT A protease	BoNT-A LC CP1	BoNTF LC inh 1	Anthrax LF CP1
O=C(Nc1ccc2nc3ccccc3nc2c1)c1ccccc1	n	n	n	n	n	63	39	n	n
COC[C@H]1CCCN1c1cccc2c1S(=O)(=O)N1CC[C@@H](C1)O2	n	x	x	x	x	x	x	x	x
COC(=O)C[C@H]1CC[C@@H]2[C@@H](COc3ccc(NC(=O)c4ccccc4)cc3C(=O)N2C)O1	n	x	x	x	x	x	x	x	x
CCCC[C@H](C(=O)N(C)c1ccccc1)[C@@H](O)c1ccc(Cl)cc1	n	x	x	x	x	x	x	x	x
COC(=O)CC[C@H](/C=C/C(=O)OC(C)(C)C)Sc1ccc(C(C)(C)C)cc1	n	x	x	x	x	x	x	x	x
CCN1CCN(CC(O)COc2ccc(Cl)cc2)CC1 (centres undefined)	n	n	n	n	n	n	x	x	x
COc1cc(C(=O)Nc2cccc(C(C)=O)c2)cc(OC)c1OC	n	n	n	n	n	n	x	x	x
Cc1cc(C)nc(Nc2n[nH]c(COc3ccccc3)n2)n1	n	n	n	n	n	n	x	x	x
CN(C)C(=C(C#N)C#N)N1CCN(c2ccc(Cl)cc2)CC1	n	n	n	n	n	n	x	x	x
CCOc1ccc(/C=C/C2=Cc3c(sc(NC(=O)CSc4n[nH]c(N)n4)c3C#N)C(C)(C)C2)cc1	n	n	58	37	n	85	n	n	n
CSc1cnc2c(N)nc(N(C)C)nc2n1	n	n	n	49	n	n	n	n	n
CCNc1ccc(S(=O)(=O)N(C)C)cc1NCC(=O)Nc1ccccc1F	n	n	n	n	n	n	x	x	x
COc1ccc(CC2(CO)CCN(S(=O)(=O)c3sccc3C)CC2)cc1	n	n	n	38	n	n	n	n	n
COC(=O)[C@H](C(C)C)N1CCc2nnn(Cc3ccccc3)c2-c2cc(F)ccc2S1(=O)=O	n	x	x	x	x	x	x	x	x
Cc1cccc(OCC(=O)NNC(=O)c2cc(S(=O)(=O)N(C)C)ccc2N2CCCC2)c1	n	x	n	n	n	n	x	x	x
COC(=O)CSc1cc(C)nc(NC(C)=O)n1	n	n	n	n	n	n	x	x	x
COC(=O)C1=C(C)N(CC(C)C)C(=S)NC1c1cccc(Br)c1 (centres undefined)	n	x	x	x	x	x	x	x	x
Cc1ccc(S(=O)(=O)Nc2cccc3cccnc23)cc1	n	n	n	n	n	n	x	x	x
CCCC(=O)NCc1ccc2c(c1)cc(C)n2C	n	n	n	n	n	n	n	n	n
COc1ccc(-c2cnc3n2CCCCC3)cc1	n	n	n	42	n	n	n	n	n
CCCCCCCCN1C(=O)[C@@H](CC(=O)N2CCCC2)C[C@@]2(C(=O)OC)C1=C[C@H](C1CCCC1)O[C@@H]2C	n	x	x	x	x	x	x	x	x
Cc1ccsc1/C=C/C1=Cc2c(sc(NC(=O)CSc3n[nH]c(N)n3)c2C#N)C(C)(C)C1	n	n	33	n	18756	44	n	n	n
Nn1c(SCc2ccc([N+](=O)[O-])cc2)nnc1-c1cc(-c2ccccc2)n[nH]1	n	x	x	x	x	x	x	x	x
CON(C)C(=O)C(C)(C)CC#CCN(CC#Cc1ccccc1)S(=O)(=O)c1ccc(C)cc1	n	x	x	x	x	x	x	x	x
COc1ccc(C(=O)NCc2ccc3[nH]c(C)cc3c2)cc1OC	n	n	n	n	n	65	n	n	n
Cc1oc(C)c(S(=O)(=O)NCc2cccs2)c1C(=O)O	n	n	38	u	n	u	n	n	n
CNC(=S)N1N=C(c2cccs2)CC1c1ccc(F)cc1 (centres undefined)	n	n	n	50	n	n	n	n	n
CCOC(=O)[C@]12CCCCC/C=C\1N(CCc1ccc(Cl)cc1)C(=O)[C@H]2CC(=O)N1CCOCC1	n	x	x	x	x	x	x	x	x
O=C1CN(Cc2ccccc2)CC(=O)N1	n	x	n	46	n	n	n	n	n
CC(C)(C)C(=O)c1cnc(Nc2ccccc2Cl)s1	n	n	n	n	n	n	x	x	x
